Screening results as filed in PubChem.
Shown are actives, neighbours in structure and some others; about 7.8% of the full set was active somewhere.
MITF inh: inhibitors of MITF, primary screen, MITF inhibitor project, cell-based, luminescence; 37,000 compounds, 0.28% hits; inhibition, % (no concentration beside the values); TRPM1 promoter luciferase, 24 h; in the data active = inhibition above about 85%;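 also: human melanocyte line stably carrying TRPM1 promoter luciferase reporter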
Hedgehog inh: Hedgehog pathway signaling inhibitors, primary screen, luminescence, Shh-LIGHT2 cells, Gli-luciferase; inhibition, % (test concentration not listed); Shh-LIGHT2 Gli-luciferase reporter, 30 h; 22,000 compounds, 2.1% hits;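 active = mean inhibition across valid replicates above about 65%, limit read from the data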;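 also: pathway switched on by Shh-conditioned medium diluted 1 in 25 in low serum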
NOMO-1 viab: NOMO-1 AML cell viability reduction, primary screen, STK33 inhibitor project, CellTiter-Glo luminescence. inhibition, % (test concentration not listed). AID 2330, 2010. 37,000 compounds, 7.5% hits. NOMO-1 AML viability, 72 h; in the data active = inhibition above about 80%
An asterisk follows results filed as active; ? = inconclusive; . = not tested or not shown.

SMILES | MITF inh | Hedgehog inh | NOMO-1 viab
Cc1ccc(S(=O)(=O)Nc2ccc3c(c2)CC(=O)N([C@H](C)CO)C[C@@H](C)[C@H](CN(C)Cc2ccccc2)O3)cc1 | 1 | 23 | 5
C[C@H](CO)N1C[C@H](C)[C@H](CN(C)Cc2ccc(C(F)(F)F)cc2)Oc2ccc(NC(=O)Nc3ccc4c(c3)OCO4)cc2CC1=O | 35 | -26 | 104*
Cc1ccc(S(=O)(=O)N(CC(N)=O)c2ccc(Cl)c(Cl)c2)cc1 | 19 | . | 34
Cc1c(C(=O)Nc2cnccn2)oc2ccccc12 | -2 | . | 112*
C[C@H]1CN([C@@H](C)CO)C(=O)c2cccc(NC(=O)NC3CCCCC3)c2O[C@@H]1CN(C)S(=O)(=O)c1ccc(Cl)cc1 | 4 | 30 | 5
COc1cc(O)cc2cc3c(c(O)c12)C(=O)C[C@@](C)(O)C3 | -7 | -13 | 8
C/C=C1\[C@H](O[C@@H]2O[C@H](CO)[C@@H](O)[C@H](O)[C@H]2O)OC=C(C(=O)O)[C@H]1CC(=O)OCCc1ccc(O)cc1 | 13 | -1 | 2
COc1ccccc1C(=O)Nc1sc2c(c1C(=O)NCc1ccco1)CCCC2 | -6 | . | 91*
C[C@@H]1CN([C@H](C)CO)C(=O)Cc2cc(NC(=O)NC3CCCCC3)ccc2O[C@@H]1CN(C)S(=O)(=O)c1ccc(Cl)cc1 | 20 | -19 | 22
O=C(NC1CCCC1)c1c(NC(=O)c2cc(-c3cccnc3)nc3ccccc23)sc2c1CCCC2 | 2 | . | 8
COc1ccc(S(=O)(=O)N(C)CC(=O)NC2CCCCC2)cc1C | -2 | . | 12
C[C@H]1CN([C@@H](C)CO)C(=O)c2cccc(NC(=O)C3CCCCC3)c2O[C@H]1CN(C)Cc1ccc(C(=O)Nc2ccccc2N)cc1 | 0 | . | 127*
Cc1ccc(S(=O)(=O)Nc2cccc3c2O[C@@H](CN(C)Cc2ccc(Cl)c(Cl)c2)[C@@H](C)CN([C@H](C)CO)C3=O)cc1 | 60 | 113* | 119*
C[C@H]1CN([C@@H](C)CO)C(=O)Cc2cc(NC(=O)Nc3ccc(C(F)(F)F)cc3)ccc2O[C@@H]1CN(C)Cc1ccc(Cl)c(Cl)c1 | 9 | -8 | 22
O=C(C1CC1(c1ccccc1)c1ccccc1)N1CCCCC1 (stereo unspecified) | 7 | 2 | 22
Cc1cccc(C)c1NC(=O)CSc1nnnn1-c1c(C)cccc1C | 12 | . | 34
CCCCCC1OC2=C(C(=O)N(OC)C2CSCC(O)C(=O)O)C(O)C1(C)O (stereo unspecified) | 5 | 9 | 41
COc1cccc(NC(=O)CC2NC3CCCCC3NC2=O)c1 (stereo unspecified) | -26 | . | -12
CCOC(=O)c1nnn2c1nc(Sc1nnc(-c3ccncc3)n1C)c1ccccc12 | 7 | -13 | 117*
COc1cccc(C(=O)NC(c2ccc(Cl)cc2)c2c(O)ccc3ccccc23)c1 (stereo unspecified) | 102* | . | 108*
COc1ccc(-n2c(SCC(=O)NC3CCCCC3)nnc2-c2cccs2)cc1 | 12 | . | 1
Cc1ccc(S(=O)(=O)Nc2cccc3c2O[C@H](CN(C)Cc2ccc(-c4ccccc4)cc2)[C@@H](C)CN([C@H](C)CO)C3=O)cc1 | 44 | 13 | 41
Cc1cccc(NC(=O)CN(c2cc(Cl)c(Cl)cc2Cl)S(C)(=O)=O)c1 | 16 | . | 50
C[C@H](CO)N1C[C@H](C)[C@@H](CN(C)CC2CCCCC2)Oc2ccc(NC(=O)Nc3cccc4ccccc34)cc2C1=O | -1 | 7 | 32
CCn1c(SCC(=O)c2ccc(OC)cc2)nnc1-c1cc2cc(Br)ccc2o1 | -3 | . | -20
SMILES | MITF inh | Hedgehog inh | NOMO-1 viab
COc1ccc(CN(C)C[C@@H]2Oc3ccc(NC(=O)CCCCCC(=O)Nc4ccccc4N)cc3CC(=O)N([C@H](C)CO)C[C@@H]2C)cc1 | 11 | . | 124*
Cc1ccccc1NC(=O)CN(c1ccc(Cl)c(Cl)c1)S(C)(=O)=O | 6 | . | 26
COc1cccc(NC2=C(C#N)C(=O)NC(c3cccc(OC)c3O)S2)c1 (stereo unspecified) | 4 | 8 | 11
Cn1nc(CC(=O)Nc2ccc(Oc3ccccc3)cc2)c2ccccc2c1=O | 71 | . | 70
COc1cc(Cl)c(C(F)(F)F)cc1NC(=O)c1c(OC)cccc1OC | 2 | 5 | 43
C[C@@H]1CN([C@@H](C)CO)C(=O)c2cccc(NC(=O)Nc3ccccc3)c2O[C@@H]1CN(C)Cc1ccc(C(F)(F)F)cc1 | -7 | 29 | ?
O=C(COc1ccc2ccccc2c1)Nc1ccc(O)cc1C(=O)O | 6 | . | 9
O=C1C(=O)N(CC2CCCO2)C(c2cccc(Oc3ccccc3)c2)C1C(=O)c1ccco1 (stereo unspecified) | -10 | . | 14
C[C@@H]1CN([C@H](C)CO)C(=O)c2cccc(NC(=O)Nc3ccc(C(F)(F)F)cc3)c2O[C@H]1CN(C)Cc1ccc2c(c1)OCO2 | 63 | 20 | 104*
Cc1nc2sccn2c(=O)c1CCN1CCC(=C(c2ccccc2)c2ccc(F)cc2)CC1 | -4 | 71* | 29
CS(=O)(=O)N(CC(=O)Nc1ccccc1C(F)(F)F)C1CCCCC1 | 2 | . | 6
CCn1c(SCC(=O)Nc2ccc(C)cc2Br)nnc1-c1ccc(Cl)cc1 | 13 | . | 11
Cc1ccc(S(=O)(=O)Nc2ccc3c(c2)C(=O)N([C@H](C)CO)C[C@H](C)[C@@H](CN(C)Cc2ccc(C(F)(F)F)cc2)O3)cc1 | 3 | -2 | 69
C=C(C)[C@H]1C[C@@]2(C)C(=CC1=O)CC[C@@H](O)[C@@H]2C | -3 | -3 | 24
C[C@H](CO)N1C[C@H](C)[C@H](CN(C)Cc2ccc(Cl)c(Cl)c2)Oc2ccc(NC(=O)Nc3ccc4c(c3)OCO4)cc2CC1=O | 29 | -8 | 94*
C[C@@H]1CN([C@H](C)CO)C(=O)c2cccc(NC(=O)c3ccc(-c4nccs4)cc3)c2O[C@@H]1CN(C)Cc1ccc(C(F)(F)F)cc1 | -1 | 21 | 14
COc1ccc2nc(Nc3nc(C)c(CCC(C)C)c(=O)[nH]3)nc(C)c2c1 | 23 | . | 66
CCOC(=O)c1nonc1N | -12 | -7 | -16
Cc1ccc(OCC(=O)Nc2cccc(-c3nc4ccccc4[nH]3)c2)cc1 | -66 | . | 7
CO[C@@]12[C@H](COC(N)=O)C3=C(C(=O)C(C)=C(N)C3=O)N1C[C@@H]1N[C@@H]12 | 65 | 34 | 142*
C[C@@H]1CCCCO[C@@H](CN(C)C(=O)Nc2ccc(F)cc2)[C@@H](C)CN([C@H](C)CO)C(=O)c2cc(NS(=O)(=O)c3cn(C)cn3)ccc2O1 | 13 | -8 | 11
CC(C)NC(=O)Nc1cccc2c1O[C@@H](CN(C)S(=O)(=O)c1ccc(F)cc1)[C@@H](C)CN([C@@H](C)CO)C2=O | -4 | 80* | -5
COc1ccccc1NC(=O)C(CCS(C)(=O)=O)N1C(=O)c2ccc(Br)cc2C1=O (stereo unspecified) | -15 | . | -20
C[C@H](CO)N1C[C@H](C)[C@H](CN(C)S(=O)(=O)c2ccc(F)cc2)Oc2c(NC(=O)c3nc4ccccc4s3)cccc2C1=O | 58 | 9 | 108*
CCOC(=O)C1CCN(C(c2cccc(Cl)c2)c2c(NC(C)=O)sc3c2CCCC3)CC1 (stereo unspecified) | 24 | 20 | 109*
COc1ccc(S(=O)(=O)c2ccc(OC)cc2)cc1 | 9 | . | 30
Cc1cccc(NC(=O)CNS(=O)(=O)c2ccc(Br)cc2)c1 | -43 | . | -8
Cc1c(Cl)cccc1NC(=O)c1ccccc1OCC(=O)Nc1ccc2c3c(cccc13)CC2 | 13 | . | 27
O=C(NCc1ccco1)c1cc(-c2cccc(Cl)c2)nc2ccccc12 | 5 | . | 23
